# In PubChem BioAssay (NCATS):
# Values joined by “and” are separate entries in the source; they are usually repeats but may differ in a detail not shown here. Identical values can stand only once. Results filed as inconclusive are left out. Values without a mark were called inactive. Calls come from the whole dose curve; as a rule, active = well fitted curve in the direction sought with a large enough effect; inconclusive = small, poorly fitted or top-dose-only effect, or another doubt; inactive = no such curve, though single readings can be large or run the other way.
# Assay: qHTS Assay for Identifying Gametocytocidal Compounds (AID 743244);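 note: actives lower the fluorescent signal which means gametocytes are killed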
# Settings: P. falciparum 3D7 stage III-V gametocytes, alamarBlue, 72 h; max response: stronger effect = lower value
# In short: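 Compounds are pinned into medium, gametocytes (stage III–V, 3D7, 20,000 cells/well) added, and plates held 72 h at 37 °C in 5% CO2. AlamarBlue follows for 24 h before fluorescence reading.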
# % is set by controls: 0 for no effect and ±100 for the full control effect.
row,Compound,max response
1,CC(=O)N[C@@H](C=O)[C@@H](O)[C@H](O)[C@H](O)CO,11.4%
2,CC1CCCCN1CCCOC(=O)c1ccccc1 (stereo not drawn),6.88%
3,Cc1cccc(C)c1NC(=O)C1CCCCN1C (stereo not drawn),-1.88%
4,CC(C)(C)CC(C)(C)c1cc(Cc2cc(C(C)(C)CC(C)(C)C)cc(-n3nc4ccccc4n3)c2O)c(O)c(-n2nc3ccccc3n2)c1,-7%
5,COc1ccc(C[C@H](C)NC[C@@H](O)c2ccc(O)c(NC=O)c2)cc1,-5.27%
6,CCCc1ccc(C(=O)O)cc1,0.792%
7,NC(N)=NCC1COC2(CCCCC2)O1 (stereo not drawn),9.74%
8,CN[C@@H]1[C@H](O[C@H]2[C@H](O[C@H]3[C@H](O)[C@@H](O)[C@H](N=C(N)N)[C@@H](O)[C@@H]3N=C(N)N)O[C@@H](C)[C@]2(O)CO)O[C@@H](CO)[C@H](O)[C@H]1O,8.75%
9,COc1ccc(C(=O)c2ccc(C)cc2)c(O)c1,-6.86%
10,CC(=O)Nc1c(I)c(C(=O)O)c(I)c(N(C)C(C)=O)c1I,-0.708%
11,CN[C@@H]1[C@@H](O)[C@@H](O[C@@H]2[C@@H](O)[C@H](OC3OC(CN)=CCC3N)[C@@H](N)C[C@H]2N)OC[C@]1(C)O (stereo partly drawn),-3.17%
12,COc1ccc(/C=C/C(=O)O)cc1,-1.23%
13,CC(C)C[C@H](NC(=O)[C@@H](COC(C)(C)C)NC(=O)[C@H](Cc1ccc(O)cc1)NC(=O)[C@H](CO)NC(=O)[C@H](Cc1c[nH]c2ccccc12)NC(=O)[C@H](Cc1cnc[nH]1)NC(=O)[C@@H]1CCC(=O)N1)C(=O)N[C@@H](CCCN=C(N)N)C(=O)N1CCC[C@H]1C(=O)NNC(N)=O,16.2% and -4.65%
